Hits are enriched below; roughly 1.2% of the tested compounds scored in any of these assays.
KCNH2 3.1 inh: KCNH2 3.1 (human) potassium channel inhibition; actives 0.95% (n = 340,000); U2OS KCNH2 3.1, thallium flux FluxOr; hits give low values; activity change, % (tested at about 1.8 µM);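 active means maximum activity change below -70%; inconclusive means maximum activity change from -70% to -50%; inactive means maximum activity change above -50%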;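 further: thallium influx rate constant from kinetic fluorescence after stimulation buffer; on the % scale 0 is the no-effect control and ±100 the full control effect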
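Steps: virus added to U2OS suspension (4 h, RT, dark); medium with 10% FBS added, cells plated, 37 C overnight; FluxOr/Red40 loading buffer 45 min RT; stimulation buffer, 2 min kinetic read; rate constant normalized.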
TRPV1 potentiator: human TRPV1 potentiation; Q8NER1; TRPV1-expressing cells, Fluo-8 calcium influx, capsaicin EC20 potentiation; potentiation, % at 8.33 µM; actives 0.02% (n = 320,000); in the data active means potentiation above about 80%; inconclusive means between about 30% and that limit; further: 0% is about no effect
Target sequence (Q8NER1 whole entry, looked up): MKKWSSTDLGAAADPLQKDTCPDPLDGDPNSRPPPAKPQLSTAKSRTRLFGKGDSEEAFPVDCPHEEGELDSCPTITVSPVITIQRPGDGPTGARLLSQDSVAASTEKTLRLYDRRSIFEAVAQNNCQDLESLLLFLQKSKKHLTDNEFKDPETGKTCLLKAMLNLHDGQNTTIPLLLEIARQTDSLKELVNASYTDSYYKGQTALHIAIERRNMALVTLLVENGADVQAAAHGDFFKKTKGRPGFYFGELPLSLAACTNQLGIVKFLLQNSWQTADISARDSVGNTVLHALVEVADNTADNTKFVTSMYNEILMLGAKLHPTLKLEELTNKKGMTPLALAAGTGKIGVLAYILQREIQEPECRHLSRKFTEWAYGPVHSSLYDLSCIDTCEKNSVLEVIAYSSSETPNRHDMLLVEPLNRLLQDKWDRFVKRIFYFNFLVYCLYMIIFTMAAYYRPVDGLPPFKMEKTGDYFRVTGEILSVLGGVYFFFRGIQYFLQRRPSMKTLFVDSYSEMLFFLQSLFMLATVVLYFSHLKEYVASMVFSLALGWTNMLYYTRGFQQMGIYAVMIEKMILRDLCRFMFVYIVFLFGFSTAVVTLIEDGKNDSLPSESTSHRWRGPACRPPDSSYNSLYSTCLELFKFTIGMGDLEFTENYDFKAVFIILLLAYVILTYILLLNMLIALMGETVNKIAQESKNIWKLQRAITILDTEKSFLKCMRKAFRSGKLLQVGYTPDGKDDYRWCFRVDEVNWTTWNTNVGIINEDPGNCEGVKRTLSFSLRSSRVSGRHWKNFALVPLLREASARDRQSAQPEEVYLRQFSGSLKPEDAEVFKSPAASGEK
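TRPV1-expressing cells were cultured overnight at 35.5C and loaded with Fluo-8 calcium dye for 40 to 90 min at room temperature. After a 10 s baseline, compound was added and calcium influx was read kinetically for 3 min (ex 480/em 520 nm).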
hERG WT inh: blocks the wildtype human KCNH2 potassium channel; AID 720551; Q12809; actives 0.37% (n = 340,000); activity change, % at 1.84 µM; U2OS, BacMam KCNH2, thallium flux FluxOr; hits give low values;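 active means maximum activity change below -70%; inconclusive means maximum activity change between -70% and -50%; inactive means maximum activity change above -50%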; further: on the % scale 0 is the no-effect control and ±100 the full control effect
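U2OS cells transduced with wild-type KCNH2 virus are loaded with FluxOr dye for 45 min, and thallium flux is measured in kinetic reads before and after stimulation buffer. Rate constants are normalized to DMSO controls.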
TRPV1 agonist: human TRPV1 agonism. actives 0.19% (n = 320,000). activation, % at 8.33 µM. Q8NER1. TRPV1-expressing cells, Fluo-8 calcium influx, agonist mode; in the data active means activation above about 80%; inconclusive means between about 30% and that limit; further: 0% is about no effect
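Fluo-8 calcium influx in TRPV1-expressing cells, kinetic read (ex 480/em 520 nm). Compound added and read 3 min for agonist activity, followed by capsaicin at EC20 final and 2 min further read for enhancement.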
Starred values were filed as active, the others as inactive; ? = inconclusive; . = no result given; ! = not active in a repeat.

SMILES | KCNH2 3.1 inh | TRPV1 potentiator | hERG WT inh | TRPV1 agonist
C=CCc1cc(OC)ccc1OCC(O)CN1CCN(c2ccc(OC)cc2)CC1 (stereo unspecified) | -82*! | 6 | 60 | 2
Cc1cccc(CN2C(=O)/C(=C\c3ccc(C(=O)NCCN4CCOCC4)cc3)Sc3ccccc32)c1 | -81* | 22 | -5 | 4
CCC(=O)c1cc(F)c(N2CCN(C(=O)Cc3ccccc3)CC2)cc1C | 3 | -8 | -7 | 91*
CN1C(=O)C(N=Nc2ccc([N+](=O)[O-])cc2)SC1=S (stereo unspecified) | 11 | . | -7 | .
COc1ccc(-c2nc3cc(C)ccn3c2NCC2CCCO2)cc1OC (stereo unspecified) | 4 | . | -14 | .
c1ccc(CN2CCN(c3nc(NCc4ccco4)c4ccccc4n3)CC2)cc1 | -108* | ? | -48 | 0
COc1cccc(C(=O)CN2C3=NCCCN3c3ccccc32)c1 | -93* | 9 | -6 | 2
O=C(Cn1c(NCCCO)nc2ccccc21)c1ccc([N+](=O)[O-])cc1 | -73* | -15 | -14 | 0
CC(C)CN1CCC(=O)N(CCOc2ccccc2)CC1 | -12 | 6 | 10 | 1
COc1ccc(-c2[nH]ncc2CNCCn2cccn2)c(F)c1 | -138* | -2 | 1 | -2
CC1(C)OC(=O)C(=CNn2cnc3ccccc3c2=O)C(=O)O1 | 4 | -6 | 7 | -2
COC(=O)c1sccc1NC(=O)Nc1ccc(C(C)=O)cc1 | -79* | -10 | 16 | ?
COCCOC(=O)c1cc(C(=O)c2cc(F)ccc2O)coc1=N | 8 | 6 | -7 | -2
COc1ccc(Cl)cc1NC(=O)NCC1CCN(Cc2cc(C)ccc2C)CC1 | -24 | -10 | 2 | 2
COc1ccc(CN2C(=O)c3ccc(C(=O)O)cc3C2=O)cc1 | 3 | ? | -7 | -1
COc1ccc(N(Cc2cc3cccc(C)c3[nH]c2=O)S(C)(=O)=O)cc1 | -82* | 3 | -25 | 2
Cc1cc(C)cc(NC(=O)/C=C/c2ccc([N+](=O)[O-])s2)c1 | 9 | -3 | 2 | 3
O=C(C1CCCO1)N1CCN(Cc2c(O)ccc3ccccc23)CC1 (stereo unspecified) | -95* | 0 | -14 | 0
CCCCN(C)C(=S)Nc1ccsc1C(=O)OC | -155* | 4 | -7 | 6
Cc1nc(SCC(=O)c2cc(C)n(C3CC3)c2C)c2ccccc2n1 | 11 | . | 6 | .
CN(C(=O)c1ccc(NC(=O)Cc2ccc(NC(=O)C3CCCN(C(=O)CCc4ccccc4)C3)cc2)cc1)C1CC1 (stereo unspecified) | -4 | -10 | 1 | 0
Nc1nc(CN2CCN(c3ccccn3)CC2)nc(Nc2ccc(F)cc2)n1 | -89* | 3 | -3 | 1
COc1ccc(NC(=S)Nc2ccc3snnc3c2)cc1 | -83* | 0 | 4 | -1
CN(CC(=O)NCc1ccccc1)Cc1cccc(F)c1 | -5 | -20 | -7 | 18
CC(C)C(NC(=O)c1ccccc1)C(=O)N1CCN(C/C=C/c2ccccc2)CC1 (stereo unspecified) | -8 | -3 | 6 | 6
SMILES | KCNH2 3.1 inh | TRPV1 potentiator | hERG WT inh | TRPV1 agonist
Cc1c(CN2CCC(n3nccc3NC(=O)c3cccc(F)c3)CC2)cnn1C | . | 1 | 10 | -3
CSc1nc2ccccc2n1Cc1c(Cl)cccc1Cl | -186* | 1 | -20 | 9
COc1ccc(S(=O)(=O)NCC(=O)N(CC(=O)NCC2CCCO2)Cc2ccccc2)cc1 (stereo unspecified) | -3 | 1 | -11 | -3
CC(=O)NC(Cc1ccccc1F)C(=O)NC1CCN(c2ncccc2[N+](=O)[O-])CC1 (stereo unspecified) | -16 | 22 | . | -6
COc1ccc(C(=O)NCc2nnc(SCC(=O)N3CCCCC3)o2)cc1 | -92* | -8 | -3 | 1
CCc1ccc(C(=O)Nc2ccc(OC)c(S(=O)(=O)N3CCOCC3)c2)cc1 | 11 | -1 | 11 | 6
NC(=S)N/N=C/c1ncc(C(F)(F)F)cc1Cl | 7 | 6 | 2 | -2
O=C(CN1C(=O)CCC1=O)Nc1nc(-c2ccccn2)cs1 | -117* | -1 | 4 | 1
COc1ccc(CC(=O)Nc2cccc(SC)c2)cc1OC | -6 | -8 | -12 | 101*
COc1ccc(CCNC(=O)CCCn2c(=S)[nH]c3ccsc3c2=O)cc1OC | 20 | . | 4 | .
O=C(OCC(=O)N(CCc1ccccc1)Cc1ccccc1)c1ccc(F)c(S(=O)(=O)N2CCOCC2)c1 | 7 | . | 10 | .
CCN(CC)C(=O)c1[nH]cnc1C(=O)Nc1ccccc1F | 0 | . | -6 | .
N=c1n(CC(=O)c2ccc([N+](=O)[O-])cc2)c2ccccc2n1Cc1ccccc1 | -75* | 3 | 7 | 4
C[C@H](CO)N1C[C@H](C)[C@@H](CN(C)Cc2ccc3c(c2)OCO3)Oc2c(NC(=O)C3CCCCC3)cccc2C1=O | -96* | . | -4 | .
CC(=O)C1CCC2C3CCC4=CC(=O)CCC4(C)C3(F)C(O)CC12C (stereo unspecified) | . | . | -1 | .
N=c1n(CC(=O)c2ccc(Br)cc2)c2ccccc2n1Cc1ccccc1 | -84* | 0 | -2 | 2
CC1CCN(CCCNC(=O)COc2cc(=O)n(C)c3ccccc23)CC1 | -4 | -4 | 13 | 2
COc1ccc(CN2CCN(Cc3c[nH]c4ccccc34)CC2)c(OC)c1 | -102* | . | 36 | .
COc1ccc(CNCC(O)(c2ccccc2)c2ccccc2)cc1 | -5 | 3 | 19 | 2
CCn1c(=O)cc(OCC(=O)NCCCN2CCC(C)CC2)c2ccccc21 | -77* | -17 | -23 | -1
CC1(C)Oc2ccc(NC(=O)C3COc4ccccc4O3)cc2O1 (stereo unspecified) | -172* | 8 | -145* | 2
Cc1ccc(Cn2c(=N)c(C(=O)NCC3CCCO3)cc3c(=O)n4cccc(C)c4nc32)cc1 (stereo unspecified) | -4 | -11 | -11 | 82*
CCN(CCn1cccn1)C(=O)CCc1nnc(C2(c3ccc(Cl)cc3)CCC2)o1 | -194* | -10 | -137* | 1
CCOC(=O)c1cccc(C2=CC(=O)C[C@H](c3ccc(OC)c(OC)c3)C2)c1 | 11 | -8 | 1 | 22
COc1ccc(-c2nc3ccccn3c2NCc2ccc3c(c2)OCO3)cc1 | -23 | -11 | 7 | ?
CSc1ccc(CN2CCC(C(=O)NCc3ccc(C)cc3)CC2)cc1 | -93* | 17 | . | 7
COc1cc(/C=N/NC(=O)C2CCN(CC(O)COCc3ccccc3)CC2)cc(OC)c1OC (stereo unspecified) | -29 | -2 | -31 | 0
CCc1ccc(NC(=O)CSc2nc3ccccc3c(=O)n2CCCN2CCC(C)CC2)cc1 | -97* | 13 | -135* | 13
CNC(=O)c1ccsc1NC(=O)c1coc2ccccc2c1=O | -5 | 8 | -19 | 0
